# The whole screen tested about 1,300 compounds, of which about 10 (0.8%) were called active. The full list was thinned out, with actives kept by preference. A number with no mark means an inactive call. How the calls were made is not given here.
# Target: Chaperone protein DnaK (Escherichia coli (strain K12)) (UniProt P0A6Y8)
# Experiment: E. coli DnaK chaperone inhibitors, primary screen, luminescence, E. coli K12 (AID 547);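 further: tested at 10 µM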
# Settings: DnaK chaperone assay, luminescence read-out; active compounds read low
row,Compound,luminescence
1,NC(Cc1ccc(N(CCCl)CCCl)cc1)C(=O)O (stereo not given),2.5e+06 cps
2,CCCN(CCC)CCc1ccc(O)c(O)c1,2.6e+06 cps
3,NC(Cc1cc(O)c(O)cc1O)C(=O)O (stereo not given),1.2e+06 cps (active)
4,CN(N=O)c1cc(O)ccc1O,2.3e+06 cps
5,CCN(CCCl)Cc1ccccc1Br,2.7e+06 cps
6,Oc1ccc2c3c1O[C@H]1c4[nH]c5ccccc5c4C[C@@]4(O)C(C2)N(CC2CC2)CCC314 (stereo not given in full),2.5e+06 cps
7,CN(N=O)c1ccc(O)c(O)c1,951000 cps (active)
8,N[C@@H](CCl)C(=O)O,2.4e+06 cps
9,C[N+](C)(C)CC(=O)O,2.7e+06 cps
10,C[C@]12CC[C@H]3[C@@H](CCC4C[C@H](O)CC[C@@]43C)[C@@H]1CC[C@@H]2O (stereo not given in full),2.6e+06 cps
